TbPYK inhibitor – inhibitors of Trypanosoma brucei pyruvate kinase | Q57TT1 | TbPYK enzyme, Kinase-Glo Plus ATP luminescence, 45 min | Potency, µM (titrated, usually from 76.8 µM), usual class: inhibitors | 0.12% of 410,000 active | AID 624173; note: nearly all actives have a fitted effect of over 50% in size
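Assay buffer: 50 mM TEA pH 7.2, 100 mM KCl, 10 mM MgCl2, 0.05% BSA, 0.01% Tween-20. Pyruvate kinase from T. brucei plus substrate met compound, then ADP (130 uM final). Luminescence was read post 45 min RT.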
LmPK inh – blocks Leishmania mexicana pyruvate kinase activity. purified LmPK, Kinase-Glo ATP luminescence, 1 h. Potency, µM (highest dose often 57.5 µM), most hits filed as inhibitors. 0.37% of 290,000 active. AID 1721
Target sequence (Q27686 whole entry, looked up): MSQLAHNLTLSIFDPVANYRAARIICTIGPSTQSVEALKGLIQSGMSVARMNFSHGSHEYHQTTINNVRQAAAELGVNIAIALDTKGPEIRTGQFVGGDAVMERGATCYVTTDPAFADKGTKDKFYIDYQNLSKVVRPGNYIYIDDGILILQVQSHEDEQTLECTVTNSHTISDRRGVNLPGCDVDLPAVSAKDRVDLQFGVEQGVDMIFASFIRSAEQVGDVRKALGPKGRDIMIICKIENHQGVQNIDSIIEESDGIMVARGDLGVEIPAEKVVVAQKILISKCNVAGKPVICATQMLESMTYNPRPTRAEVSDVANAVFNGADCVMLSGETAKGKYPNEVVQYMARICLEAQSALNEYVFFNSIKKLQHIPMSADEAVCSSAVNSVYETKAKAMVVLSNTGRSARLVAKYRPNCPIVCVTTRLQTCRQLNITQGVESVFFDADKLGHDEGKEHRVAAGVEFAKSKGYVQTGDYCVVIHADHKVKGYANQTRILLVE
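Pyruvate kinase activity monitored as ATP production (luciferase luminescence). Conditions: 0.1 nM enzyme, 0.5 mM PEP, 0.1 mM ADP, 1 h, RT; normalized against uninhibited and no-enzyme wells.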
Sm TGR inh – inhibitors of Schistosoma mansoni thioredoxin glutathione reductase; 3% of 360,000 active; AID 485364; Potency, µM (doses to about 114 µM), most hits filed as inhibitors; Q962Y6; purified TGR, DTNB reduction, TNB absorbance 405 nm; note: nearly all actives have a fitted effect of over 60% in size
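TGR 20 nM + NADPH 100 uM (dispensed conc.), cpd preinc 15 min RT; start with NADPH (500 uM addition) then DTNB (15 mM addition). Kinetic TNB absorbance, 405 nm filter. Four-parameter Hill fit across titration.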
RE007 growth inh – less growth of the S. pombe RE007 Vpr strain. S. pombe RE007 Vpr strain, BacTiter-Glo ATP luminescence, 24 h. Potency, µM (titrated, usually from 92.2 µM), usual class: inhibitors. 0.21% of 360,000 active; active = well fitted falling curve with a large enough effect; inconclusive = small, poorly fitted or top-dose-only effect; inactive = no such curve, though single readings can be large or run the other way; note: nearly all actives have a fitted effect of over 50% in size
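Fission yeast RE007 carrying one integrated HIV-1 vpr copy, seeded at OD 0.01 in PMG+AL medium with 23 nL pinned compound. Grown 24 h at 30 degrees; viability read by BacTiter-Glo luminescence after 5 min.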
Large screens that a line does not name were inactive. Most compounds without a hit are left out; they make up all but 3% or so of the library. Unless noted, calls come from the whole dose curve; as a rule, active = well fitted curve in the direction sought with a large enough effect; inconclusive = small, poorly fitted or top-dose-only effect, or another doubt; inactive = no such curve, though single readings can be large; an effect the other way counts as inactive or inconclusive.

COC(=O)CSc1nc2cc(OC)ccc2n1C	none
COCOCCn1cc(CN2CCS(=O)(=O)N(Cc3ccc(-c4ccc(OC)nc4)cc3)C(C(C)C)C2=O)nn1 (stereo not given)	TbPYK inhibitor inconclusive (no result: LmPK inh, Sm TGR inh)
Cc1cc2nccc(-c3ccc(Cl)cc3Cl)n2n1	none
Cc1ccc(-n2ncc3c(NCCc4ccccc4)ncnc32)cc1	none (no result: LmPK inh, RE007 growth inh)
O=C(CSc1ccc(-c2ccco2)nn1)NC1CCCCC1	Sm TGR inh 8.9µM
O=C(CN1C(=O)C(=O)N(C2CCCC2)C1=O)NCCc1ccc(Cl)cc1Cl	none (no result: LmPK inh)
CCOC(=O)c1sc(N2C(=O)C(O)=C(C(=O)c3ccco3)C2c2ccco2)nc1C (stereo not given)	Sm TGR inh 25.1µM
O=C(/C=C\c1ccco1)NC(=S)Nc1ccccc1O	Sm TGR inh 8.91µM
COc1ccc(C2/C(=C(/O)c3cnn(-c4ccccc4)c3C)C(=O)C(=O)N2CCN(C)C)cc1OC (stereo not given)	none (no result: LmPK inh, Sm TGR inh)
COc1ccc2nc(N3C(=O)C(O)=C(C(=O)c4ccco4)C3c3ccccc3OC)sc2c1 (stereo not given)	none
CCS(=O)(=O)c1ncc(Cl)c(C(=O)Nc2ccc(C)cc2)n1	Sm TGR inh 6.3µM
O=C(CSc1nc(-c2ccccc2)nc2c1CCCC2)c1ccc(F)cc1	none (no result: LmPK inh, RE007 growth inh)
CC[C@]1(c2ccccc2C)ON(c2ccccc2C(F)(F)F)C1=O	Sm TGR inh 56.2µM (no result: LmPK inh)
Cn1c(=O)c2c(-c3ccc(Cl)cc3)n(Cc3ccccc3)cc2n(C)c1=O	none (no result: LmPK inh, RE007 growth inh)
O=C(Nc1nc(-c2cccs2)cs1)C1=COCCO1	LmPK inh inconclusive, RE007 growth inh 35µM
CC(C)C1Oc2ccccc2N(CC(=O)N(Cc2ccncc2)Cc2ccco2)C1=O (stereo not given)	Sm TGR inh 32µM
C=C(C)C(=O)Nc1cccc(C2=NOC3(C2)C[C@@H](C(N)=O)N(C(=O)/C=C/C=C/C)C3)c1 (stereo not given in full)	Sm TGR inh 8.91µM
S=c1[nH]nc(-c2ccc3ccccc3n2)n1-c1ccc2ncccc2c1	TbPYK inhibitor 3.98µM, LmPK inh 14.1µM
Cc1ccc(S(=O)(=O)CCC(=O)Oc2ccc3c(C)cc(=O)oc3c2)cc1	Sm TGR inh 22.4µM (no result: LmPK inh)
COc1ccc(NC(=O)CC(c2ccccc2)c2ccco2)cc1 (stereo not given)	Sm TGR inh 39.8µM
CCC(=O)Nc1ccc(C=C(C(C)=O)C(C)=O)cc1	Sm TGR inh inconclusive
O=C(C1=C[C@H](c2ccccc2)C[C@H](OCc2ccc(CO)cc2)O1)N1CCN(Cc2ccccc2)CC1	Sm TGR inh 28µM
CCn1nc(C)cc1C(=O)OCC(=O)c1ccc(Cl)cc1	none
Cc1noc(C)c1C(=O)NNc1ccc(C(C)C)cc1	Sm TGR inh 20µM
CC(Cc1ccccc1)NCCn1cnc2c1c(=O)n(C)c(=O)n2C (stereo not given)	none (no result: LmPK inh, Sm TGR inh, RE007 growth inh)
COc1ccc(-c2nc3ccccc3o2)cc1NC(=O)c1cccc2c(Cl)cccc12	none (no result: LmPK inh, RE007 growth inh)
Cc1ccc(C)c(NC(=O)c2nc(S(=O)(=O)Cc3ccc(F)cc3)ncc2Cl)c1	Sm TGR inh 2.5µM (no result: LmPK inh, RE007 growth inh)
CC(C)C[C@H](NC(=O)[C@H](Cc1ccccc1)NC(=O)c1cnccn1)B(O)O	none (no result: LmPK inh, Sm TGR inh, RE007 growth inh)
COc1ccc(Br)c(Cn2c(C)c(C(=O)NCc3ccccc3C(F)(F)F)sc2=O)c1	none (no result: LmPK inh, Sm TGR inh)
O=C1C=C(N2CCN(C3=CC(=O)CCC3)CC2)CCC1	Sm TGR inh 20µM
COc1cc(-c2nc(-c3ccc4c(c3)-c3ccccc3S4(=O)=O)c(-c3ccccc3)[nH]2)cc(OC)c1OC	Sm TGR inh 56.2µM
CON=C1C=C(C)C(=O)C(C)=C1C	none (no result: LmPK inh, Sm TGR inh)
Cc1ccccc1-n1nc2c(c1NC(=O)c1ccc(Br)o1)CSC2	Sm TGR inh 32µM
CC1(C)CC(=O)c2cc(C(=O)NCc3ccco3)c(=O)n(-c3ccc(Cl)cc3)c2C1	Sm TGR inh 32µM
CC(C)=C1C2C=CC1C1C(=O)N(c3ccc4c(c3)OCO4)C(=O)C21 (stereo not given)	Sm TGR inh 20µM, RE007 growth inh 31.6µM
COc1cccc(Cn2c(=O)c(C)nc3cnc(OCc4ccccc4)nc32)c1	none (no result: LmPK inh, Sm TGR inh, RE007 growth inh)
Cc1ccc(NC(=O)c2noc3c2CCC3)cc1C	none
CC(C)c1ccccc1-n1c(-c2cccnc2)n[nH]c1=S	TbPYK inhibitor inconclusive
Cc1ccc(NCc2ccc(O)c3ncccc23)cc1	Sm TGR inh inconclusive
CCOC(=O)N1CCC2(CC1)OC(=O)C(C)=C2C(=O)NCc1ccc(C)cc1	none (no result: LmPK inh, RE007 growth inh)
COc1ccc(N2CCN(CC(=O)Nc3c(C)cccc3C)CC2)cc1	none (no result: LmPK inh, Sm TGR inh)
CCOc1ccccc1NC(=O)CCS(=O)(=O)c1ccc(OC)cc1	none
Cc1ccc(CNC(=O)c2cc(C)nc3c2c(C)nn3-c2ccc(C)cc2)cc1	none (no result: LmPK inh, RE007 growth inh)
C/C=C/C=C\C(=O)Nc1cccc(C2=NOC3(C2)C[C@H](C(N)=O)N(C(=O)CC#N)C3)c1 (stereo not given in full)	Sm TGR inh 2µM
CC1(C)CC(=O)C(C(C#Cc2ccccc2)C2=C(O)CC(C)(C)CC2=O)=C(O)C1	TbPYK inhibitor inconclusive, Sm TGR inh 3.98µM
COc1ccc(CCN2C(=O)COc3ccccc3C2C(=O)NCc2ccccc2)cc1OC (stereo not given)	none (no result: LmPK inh, Sm TGR inh)
O=C(COC(=O)CNC(=O)c1ccco1)Nc1ncc(Cl)cc1Cl	Sm TGR inh 40µM (no result: LmPK inh)
CCCCCCCCCC(=O)O	none (no result: LmPK inh, Sm TGR inh)
COC(=O)c1cccc(C#CC(NP(=O)(c2ccccc2)c2ccccc2)c2ccccc2)c1 (stereo not given)	Sm TGR inh 11.2µM
COC(=O)[C@@]12C[C@@H](CC(=O)NCc3cccc4ccccc34)C(=O)N(Cc3ccc4c(c3)OCO4)C1=CCC(C)(C)C2	none (no result: TbPYK inhibitor, LmPK inh, Sm TGR inh)
CCc1nn(CC(=O)Nc2c(C)cc(C)cc2C)c(=O)c2cc3sccc3n12	none (no result: LmPK inh, RE007 growth inh)
Cc1cc2c(cc(C(=O)NCCCN3CCOCC3)n2Cc2ccc(Cl)cc2)o1	Sm TGR inh 35µM
COc1ccc(/C=C/C(=O)N/C(=C\c2ccco2)C(=O)NCCc2nc3ccccc3[nH]2)cc1	none
COc1ccc2cc(CN(Cc3ccco3)Cc3nnnn3C3CCCCC3)c(=O)[nH]c2c1	none
COC(=O)CC1C(=O)NC2CCCCC2N1C(=O)CCl (stereo not given)	Sm TGR inh 6.31µM
O=C(N/N=C/c1cc(Br)c(O)c(Br)c1O)c1ccc2c(c1)OCCO2	Sm TGR inh inconclusive
C=CCNC(=O)/C(C#N)=C\c1cc(Cl)c(O)c(OCC)c1	Sm TGR inh 40µM
CCC1CCCCN1S(=O)(=O)c1ccc(NC(=O)c2nc(S(C)(=O)=O)ncc2Cl)cc1 (stereo not given)	Sm TGR inh 2µM
Cc1cc(C)c2oc(-c3ccc(C)c(NC(=S)NC(=O)/C=C/c4ccco4)c3)nc2c1	Sm TGR inh inconclusive
N=C(N)c1ccc(OCCCOc2ccc(C(=N)N)cc2Br)c(Br)c1	none (no result: LmPK inh, Sm TGR inh, RE007 growth inh)
Cc1cc(C(=O)NNc2ccc(C)c(C)c2)no1	Sm TGR inh 50.1µM

Bioassay records: PubChem BioAssay, National Center for Advancing Translational Sciences (NCATS)
